Columns and labels:
Assay in all cases: DAPPL (digital affinity profiling via proximity ligation, sequencing); 10 mM Tris-HCl pH 7.5, 50 mM NaCl, 1 mM DTT, 4% glycerol, room temperature, 30 min; GST-TFs on glutathione beads, 16-mer random dsDNA library, 0.1% formaldehyde crosslink after washing; high values mean tight binding
Conditions in all cases: protein: recombinant; tags: N-terminal GST; dsDNA, one strand shown
[1] = target: T1, FLI1 (Homo sapiens, UniProt Q01543 1-452)
T1 sequence: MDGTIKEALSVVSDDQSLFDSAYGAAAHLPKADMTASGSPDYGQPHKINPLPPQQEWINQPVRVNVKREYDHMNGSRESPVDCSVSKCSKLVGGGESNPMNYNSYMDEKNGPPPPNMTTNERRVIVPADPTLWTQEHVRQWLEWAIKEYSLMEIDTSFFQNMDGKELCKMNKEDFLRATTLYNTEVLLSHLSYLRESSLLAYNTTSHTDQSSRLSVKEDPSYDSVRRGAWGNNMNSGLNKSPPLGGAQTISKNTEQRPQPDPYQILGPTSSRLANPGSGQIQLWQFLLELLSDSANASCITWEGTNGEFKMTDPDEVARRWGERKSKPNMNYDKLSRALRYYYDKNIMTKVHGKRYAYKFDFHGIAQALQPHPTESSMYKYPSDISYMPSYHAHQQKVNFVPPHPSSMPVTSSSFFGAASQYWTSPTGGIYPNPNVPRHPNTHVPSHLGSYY
In short: (§1)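 Beads coated with glutathione captured GST-fused human transcription factors that had been expressed in yeast, and the factors were then given DNA barcodes and pooled with a tag-only sample. The pools were incubated with 200 nmole of a random double-stranded 16-mer DNA library in Tris/NaCl/DTT/glycerol buffer for 30 min at room temperature, washed, crosslinked with 0.1% formaldehyde and proximity-ligated with BsaI/T4 ligase at 37 °C for 1 h. PCR amplification and Illumina NextSeq500 sequencing came last. Binding signal is each hexamer's read frequency for a factor divided by its frequency for the tag-only sample.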

[2] = target: T2, ELK1 (Homo sapiens, UniProt P19419 1-428)
T2 sequence: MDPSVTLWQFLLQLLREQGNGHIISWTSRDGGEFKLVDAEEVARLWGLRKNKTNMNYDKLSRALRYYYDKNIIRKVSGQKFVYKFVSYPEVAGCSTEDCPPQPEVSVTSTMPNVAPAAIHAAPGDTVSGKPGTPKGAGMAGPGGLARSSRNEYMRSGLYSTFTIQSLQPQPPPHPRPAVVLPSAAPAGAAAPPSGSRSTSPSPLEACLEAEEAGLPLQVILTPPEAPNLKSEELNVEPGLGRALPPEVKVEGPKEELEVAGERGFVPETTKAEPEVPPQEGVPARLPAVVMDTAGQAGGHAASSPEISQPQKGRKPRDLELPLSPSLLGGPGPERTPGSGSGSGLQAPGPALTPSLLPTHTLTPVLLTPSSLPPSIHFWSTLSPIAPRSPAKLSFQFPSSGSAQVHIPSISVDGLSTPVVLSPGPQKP
In short: as §1

[3] = target: T3, GABPA (Homo sapiens, UniProt Q06546 1-454)
T3 sequence: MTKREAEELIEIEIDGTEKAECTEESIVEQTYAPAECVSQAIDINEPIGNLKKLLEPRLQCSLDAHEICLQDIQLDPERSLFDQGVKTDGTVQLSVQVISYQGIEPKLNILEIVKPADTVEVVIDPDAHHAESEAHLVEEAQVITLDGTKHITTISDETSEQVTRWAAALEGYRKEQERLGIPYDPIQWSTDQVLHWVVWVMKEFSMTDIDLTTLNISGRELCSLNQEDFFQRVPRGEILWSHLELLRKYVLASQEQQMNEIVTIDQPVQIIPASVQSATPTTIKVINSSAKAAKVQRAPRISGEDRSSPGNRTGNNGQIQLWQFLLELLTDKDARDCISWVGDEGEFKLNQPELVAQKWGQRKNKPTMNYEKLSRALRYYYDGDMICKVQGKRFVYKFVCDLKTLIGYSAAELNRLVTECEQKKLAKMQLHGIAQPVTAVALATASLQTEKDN
In short: as §1

[4] = target: ELF1 (Homo sapiens, UniProt P32519 1-619)
Chain of ELF1 (P32519 whole entry): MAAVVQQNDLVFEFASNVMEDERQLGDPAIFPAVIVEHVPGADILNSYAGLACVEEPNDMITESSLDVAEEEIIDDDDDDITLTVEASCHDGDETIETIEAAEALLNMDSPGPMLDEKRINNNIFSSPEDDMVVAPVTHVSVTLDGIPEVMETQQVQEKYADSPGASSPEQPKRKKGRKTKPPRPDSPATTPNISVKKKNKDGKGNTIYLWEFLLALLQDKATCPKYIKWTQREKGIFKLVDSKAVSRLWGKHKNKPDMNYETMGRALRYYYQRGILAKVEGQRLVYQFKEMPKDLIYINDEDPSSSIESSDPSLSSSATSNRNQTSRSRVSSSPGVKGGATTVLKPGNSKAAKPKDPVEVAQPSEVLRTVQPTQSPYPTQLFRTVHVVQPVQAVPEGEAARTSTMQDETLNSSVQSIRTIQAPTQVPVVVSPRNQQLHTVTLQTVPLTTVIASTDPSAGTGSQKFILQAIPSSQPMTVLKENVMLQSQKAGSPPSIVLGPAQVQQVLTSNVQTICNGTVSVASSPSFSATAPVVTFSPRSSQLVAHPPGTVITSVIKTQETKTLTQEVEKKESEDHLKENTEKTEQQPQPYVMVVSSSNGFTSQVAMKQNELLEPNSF
In short: as §1

[5] = target: T4, EHF (Homo sapiens, UniProt Q9NZC4 1-300)
T4 sequence: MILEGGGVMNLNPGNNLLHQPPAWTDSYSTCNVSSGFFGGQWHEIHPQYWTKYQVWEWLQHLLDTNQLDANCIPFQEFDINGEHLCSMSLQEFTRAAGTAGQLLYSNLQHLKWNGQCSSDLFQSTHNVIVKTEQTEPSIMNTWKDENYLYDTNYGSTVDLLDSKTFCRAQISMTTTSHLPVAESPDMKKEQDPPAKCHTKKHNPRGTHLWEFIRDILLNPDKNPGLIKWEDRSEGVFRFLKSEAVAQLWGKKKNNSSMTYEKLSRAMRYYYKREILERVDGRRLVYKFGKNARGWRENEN
In short: as §1

[6] = target: SPI1 (Homo sapiens, UniProt P17947 1-270)
In short: as §1

[7] = target: SPIB (Homo sapiens, UniProt Q01892 1-262)
Chain of SPIB (Q01892 whole entry): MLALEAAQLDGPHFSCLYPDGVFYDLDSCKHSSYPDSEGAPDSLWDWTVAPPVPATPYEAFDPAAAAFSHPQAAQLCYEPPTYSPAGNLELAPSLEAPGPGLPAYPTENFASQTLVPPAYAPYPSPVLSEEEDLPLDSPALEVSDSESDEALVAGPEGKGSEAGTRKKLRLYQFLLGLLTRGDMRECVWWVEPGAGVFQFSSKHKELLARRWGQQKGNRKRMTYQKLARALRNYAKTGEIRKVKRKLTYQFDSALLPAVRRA
In short: as §1

[8] = target: T5, ELK3 (Homo sapiens, UniProt P41970 1-407)
T5 sequence: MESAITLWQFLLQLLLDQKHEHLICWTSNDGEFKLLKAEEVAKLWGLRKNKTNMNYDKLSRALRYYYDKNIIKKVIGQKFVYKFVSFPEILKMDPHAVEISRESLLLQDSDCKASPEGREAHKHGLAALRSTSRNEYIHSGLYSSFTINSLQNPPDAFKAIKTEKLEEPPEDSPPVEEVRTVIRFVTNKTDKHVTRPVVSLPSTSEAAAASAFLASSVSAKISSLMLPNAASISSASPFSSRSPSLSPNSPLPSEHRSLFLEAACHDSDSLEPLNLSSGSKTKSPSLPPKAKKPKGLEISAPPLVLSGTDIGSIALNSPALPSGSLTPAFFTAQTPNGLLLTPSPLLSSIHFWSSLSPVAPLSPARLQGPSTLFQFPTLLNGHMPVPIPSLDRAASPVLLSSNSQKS
In short: as §1

[9] = target: T6, FEV (Homo sapiens, UniProt Q99581 1-238)
T6 sequence: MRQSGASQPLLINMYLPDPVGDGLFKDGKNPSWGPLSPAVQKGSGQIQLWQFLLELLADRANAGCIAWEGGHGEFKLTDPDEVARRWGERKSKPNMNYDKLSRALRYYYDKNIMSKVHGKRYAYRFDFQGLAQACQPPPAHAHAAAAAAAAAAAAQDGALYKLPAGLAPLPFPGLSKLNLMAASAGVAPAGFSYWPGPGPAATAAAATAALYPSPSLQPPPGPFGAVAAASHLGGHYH
In short: as §1

[10] = target: ETV5 (Homo sapiens, UniProt P41161 1-510)
Chain of ETV5 (P41161 whole entry): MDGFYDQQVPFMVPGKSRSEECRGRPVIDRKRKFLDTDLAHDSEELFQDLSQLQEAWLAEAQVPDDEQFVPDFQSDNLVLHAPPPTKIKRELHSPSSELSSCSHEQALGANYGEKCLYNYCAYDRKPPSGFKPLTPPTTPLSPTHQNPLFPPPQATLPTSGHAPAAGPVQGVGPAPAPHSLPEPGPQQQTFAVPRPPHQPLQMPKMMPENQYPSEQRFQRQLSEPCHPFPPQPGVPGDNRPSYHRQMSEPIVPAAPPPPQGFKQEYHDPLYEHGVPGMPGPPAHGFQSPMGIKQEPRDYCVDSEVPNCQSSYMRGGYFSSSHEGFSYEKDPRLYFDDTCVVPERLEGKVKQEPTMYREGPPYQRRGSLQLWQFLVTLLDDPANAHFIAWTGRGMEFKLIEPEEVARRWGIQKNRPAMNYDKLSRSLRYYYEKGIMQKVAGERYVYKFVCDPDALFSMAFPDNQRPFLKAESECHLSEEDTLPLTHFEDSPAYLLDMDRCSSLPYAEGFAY
In short: as §1

[11] = target: T7, SPIC (Homo sapiens, UniProt Q8N5J4 1-248)
T7 sequence: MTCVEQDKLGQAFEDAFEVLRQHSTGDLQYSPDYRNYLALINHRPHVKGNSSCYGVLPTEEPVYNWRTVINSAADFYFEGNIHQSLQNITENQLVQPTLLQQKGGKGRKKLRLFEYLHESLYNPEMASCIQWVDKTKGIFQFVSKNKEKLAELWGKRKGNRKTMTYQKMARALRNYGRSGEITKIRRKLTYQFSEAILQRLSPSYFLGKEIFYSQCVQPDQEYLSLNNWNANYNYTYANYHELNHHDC
In short: as §1

[12] = target: ELF4 (Homo sapiens, UniProt Q99607 1-663)
Chain of ELF4 (Q99607 whole entry): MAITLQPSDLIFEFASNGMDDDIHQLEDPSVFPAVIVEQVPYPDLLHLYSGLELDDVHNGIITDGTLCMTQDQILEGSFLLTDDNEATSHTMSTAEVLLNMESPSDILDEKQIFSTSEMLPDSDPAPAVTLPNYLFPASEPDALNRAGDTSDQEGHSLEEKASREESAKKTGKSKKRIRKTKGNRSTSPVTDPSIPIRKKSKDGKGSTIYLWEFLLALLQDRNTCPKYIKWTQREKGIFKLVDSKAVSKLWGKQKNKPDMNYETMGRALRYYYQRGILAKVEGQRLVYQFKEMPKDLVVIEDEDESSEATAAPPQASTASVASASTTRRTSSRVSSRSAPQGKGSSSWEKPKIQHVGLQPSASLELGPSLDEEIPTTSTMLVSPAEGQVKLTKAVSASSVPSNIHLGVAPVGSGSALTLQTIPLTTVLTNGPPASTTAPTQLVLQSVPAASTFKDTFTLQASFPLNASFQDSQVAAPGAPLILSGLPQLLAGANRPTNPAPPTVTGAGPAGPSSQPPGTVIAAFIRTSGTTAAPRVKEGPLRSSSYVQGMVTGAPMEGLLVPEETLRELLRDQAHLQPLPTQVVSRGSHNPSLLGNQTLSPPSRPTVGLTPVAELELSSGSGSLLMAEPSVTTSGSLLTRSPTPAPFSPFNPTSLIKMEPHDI
In short: as §1

[13] = target: T8, ELK4 (Homo sapiens, UniProt P28324-2 1-405)
T8 sequence: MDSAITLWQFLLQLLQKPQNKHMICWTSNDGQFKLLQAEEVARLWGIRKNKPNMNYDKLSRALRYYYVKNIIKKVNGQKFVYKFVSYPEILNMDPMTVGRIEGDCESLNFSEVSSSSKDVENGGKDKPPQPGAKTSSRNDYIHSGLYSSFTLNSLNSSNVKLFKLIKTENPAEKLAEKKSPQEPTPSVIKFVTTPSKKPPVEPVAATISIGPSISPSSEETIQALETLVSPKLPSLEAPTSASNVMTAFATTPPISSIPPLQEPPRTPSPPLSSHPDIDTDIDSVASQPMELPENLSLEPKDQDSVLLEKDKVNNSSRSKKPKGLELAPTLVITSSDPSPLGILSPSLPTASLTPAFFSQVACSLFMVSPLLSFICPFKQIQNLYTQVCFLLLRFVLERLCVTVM
In short: as §1

[14] = target: T9, ETV2 (Homo sapiens, UniProt O00321 1-342)
T9 sequence: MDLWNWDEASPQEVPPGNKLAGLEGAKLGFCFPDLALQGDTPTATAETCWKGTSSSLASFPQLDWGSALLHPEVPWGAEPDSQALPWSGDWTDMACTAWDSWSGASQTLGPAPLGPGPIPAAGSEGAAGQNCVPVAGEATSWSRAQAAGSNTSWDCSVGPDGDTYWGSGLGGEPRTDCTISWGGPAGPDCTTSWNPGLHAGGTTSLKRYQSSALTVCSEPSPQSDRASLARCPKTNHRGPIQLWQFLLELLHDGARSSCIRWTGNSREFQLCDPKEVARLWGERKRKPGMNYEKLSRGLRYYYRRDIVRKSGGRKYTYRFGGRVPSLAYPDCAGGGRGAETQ
In short: as §1

[15] = target: T10, ELF3 (Homo sapiens, UniProt P78545 1-371)
T10 sequence: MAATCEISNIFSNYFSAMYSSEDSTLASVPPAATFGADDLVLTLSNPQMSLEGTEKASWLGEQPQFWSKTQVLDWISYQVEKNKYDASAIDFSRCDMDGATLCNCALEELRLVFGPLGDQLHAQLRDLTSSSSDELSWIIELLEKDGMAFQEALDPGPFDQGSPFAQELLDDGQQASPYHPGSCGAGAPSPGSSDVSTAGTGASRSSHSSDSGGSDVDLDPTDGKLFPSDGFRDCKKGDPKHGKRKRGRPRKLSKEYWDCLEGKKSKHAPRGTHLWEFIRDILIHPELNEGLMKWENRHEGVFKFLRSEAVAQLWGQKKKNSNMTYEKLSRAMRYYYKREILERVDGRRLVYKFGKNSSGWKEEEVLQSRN
In short: as §1

[16] = target: ETV1 (Homo sapiens, UniProt P50549 1-477)
Chain of ETV1 (P50549 whole entry): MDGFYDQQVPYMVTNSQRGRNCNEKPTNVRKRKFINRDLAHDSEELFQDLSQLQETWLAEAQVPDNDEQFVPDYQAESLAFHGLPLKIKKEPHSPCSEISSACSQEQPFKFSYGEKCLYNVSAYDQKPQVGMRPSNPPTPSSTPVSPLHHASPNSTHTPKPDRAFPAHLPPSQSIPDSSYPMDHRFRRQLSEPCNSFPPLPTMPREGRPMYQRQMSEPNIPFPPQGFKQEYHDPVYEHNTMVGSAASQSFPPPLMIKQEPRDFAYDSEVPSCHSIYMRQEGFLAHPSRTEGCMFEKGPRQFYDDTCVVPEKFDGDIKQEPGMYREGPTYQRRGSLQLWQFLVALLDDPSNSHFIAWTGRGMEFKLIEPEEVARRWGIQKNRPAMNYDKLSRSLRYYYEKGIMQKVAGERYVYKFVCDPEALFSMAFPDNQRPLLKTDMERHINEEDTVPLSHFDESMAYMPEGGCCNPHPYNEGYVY
In short: as §1

GTAGCA
binding signal [1]: 1.03 fold enrichment (6-mer frequency, TF over GST control)
binding signal [2]: 1.1 fold enrichment (6-mer frequency, TF over GST control)
binding signal [3]: 1.15 fold enrichment (6-mer frequency, TF over GST control)
binding signal [4]: 1.16 fold enrichment (6-mer frequency, TF over GST control)
binding signal [5]: 1.1 fold enrichment (6-mer frequency, TF over GST control)
binding signal [6]: 1.08 fold enrichment (6-mer frequency, TF over GST control)
binding signal [7]: 1.03 fold enrichment (6-mer frequency, TF over GST control)
binding signal [8]: 1.11 fold enrichment (6-mer frequency, TF over GST control)
binding signal [9]: 1.07 fold enrichment (6-mer frequency, TF over GST control)
binding signal [10]: 1.13 fold enrichment (6-mer frequency, TF over GST control)
binding signal [11]: 1.16 fold enrichment (6-mer frequency, TF over GST control)
binding signal [12]: 1.07 fold enrichment (6-mer frequency, TF over GST control)
binding signal [13]: 1.06 fold enrichment (6-mer frequency, TF over GST control)
binding signal [14]: 1.11 fold enrichment (6-mer frequency, TF over GST control)
binding signal [15]: 1.01 fold enrichment (6-mer frequency, TF over GST control)
binding signal [16]: 1.11 fold enrichment (6-mer frequency, TF over GST control)
